One may read the AC50 as the concentration at which the activity in the assay is half-maximal.

A short description of experiment [1]: ATG_GLI_CIS: Attagene CIS-FACTORIAL HepG2 Assay for human Zinc Finger Protein GLI1 (AID 2282945). The note with it: HepG2, Attagene cis-factorial reporter mRNA, GLI element; actives raise or lower the signal. An outline of the steps:
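Bidirectional curve fits relative to DMSO, using reporter mRNA levels from RT-PCR plus capillary electrophoresis. Cells were HepG2 transiently carrying cis-regulated reporter constructs, harvested 24 h after dosing.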

The target of experiment [2] is Bile acid receptor (Homo sapiens) (UniProt Q96RI1). Put plainly: ATG_IR1_CIS: Attagene CIS-FACTORIAL HepG2 Assay for human Nuclear Receptor Subfamily 1 Group H Member 4 (NR1H4), IR1 submotif (AID 2282946). To be noted: IR1 reporter transcription, actives raise or lower the signal. An outline of the steps: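 HepG2 cells transiently transfected with multiplexed cis-element reporter units read endogenous transcription factor activity. After 24 h compound exposure, reporter mRNA was quantified by RT-PCR, fluorescent labelling, HpaI digestion and capillary electrophoresis; bidirectional fitting versus DMSO baseline.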

The nature of experiment [3]: ATG_GRE_CIS: Attagene CIS-FACTORIAL HepG2 Assay for human Glucocorticoid Response Elements (GRE) (AID 2282947). The note with it: HepG2 GRE cis-reporter, Attagene multiplex mRNA; actives raise or lower the signal. An outline of the steps: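 Reporter transcripts read by RT-PCR with capillary electrophoresis fluorescence after a 24 h chemical exposure of HepG2 cells transiently transfected with multiple cis-element reporter units. Gain or loss fitted against DMSO.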

Experiment [4] can be described thus: ATG_ISRE_CIS: Attagene CIS-FACTORIAL HepG2 Assay for human Interferon Regulatory Factor 1 (IRF1) binding to an Interferon-Stimulated Response Element (ISRE) (AID 2282948). To be noted: HepG2 ISRE cis-reporter (Attagene), mRNA transcription readout; actives raise or lower the signal. An outline of the steps:
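Endogenous transcription factor activity read as reporter transcript abundance via RT-PCR and capillary electrophoresis. HepG2 cells transiently transfected, 24 h chemical exposure. Gain or loss fitted against DMSO baseline.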

Experiment [5] can be described thus: ATG_M_32_CIS: Attagene CIS-FACTORIAL HepG2 Assay for M32 Transcription Factor (Internal Marker) (AID 2282949).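 Further: background control marker of the multiplexed CIS panel rather than a real target.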 The note with it: HepG2 Attagene cis-factorial M32 reporter, mRNA; actives raise or lower the signal. An outline of the steps: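 HepG2 transfectants (cis-regulated reporter transcription units) dosed 24 h. Reporter mRNA by RT-PCR plus CE, analysed as gain or loss relative to DMSO.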

Experiment [6] in a line: ATG_M_06_CIS: Attagene CIS-FACTORIAL HepG2 Assay for M06 Transcription Factor (Internal Marker) (AID 2282950). The note with it: HepG2 Attagene CIS-FACTORIAL M06 internal marker reporter; actives raise or lower the signal. An outline of the steps: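 Read-out is fluorescence of labelled reporter cDNA fragments resolved by capillary electrophoresis after RT-PCR. Cells: HepG2 carrying transfected cis-promoter reporter units, treated 24 h. Gain or loss of signal fitted relative to DMSO.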

For experiment [7], the target named is Hepatocyte nuclear factor 6 (Homo sapiens) (UniProt Q9UBC0). Put plainly: ATG_HNF6_CIS: Attagene CIS-FACTORIAL HepG2 Assay for human Hepatocyte Nuclear Factor 6 (HNF6) (AID 2282952). The note with it: HepG2 Attagene cis-factorial HNF6 reporter transcription; actives raise or lower the signal. An outline of the steps: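 Endogenous transcription factor activity in human HepG2 liver cells was captured through cis-regulated reporter constructs. After 24 h treatment, reporter mRNA was measured by RT-PCR with capillary electrophoresis, and activity was fitted in both directions relative to DMSO.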

Experiment [8] deals with Heat shock factor protein 1 (Homo sapiens) (UniProt Q00613). The experiment can be described thus: ATG_HSE_CIS: Attagene CIS-FACTORIAL HepG2 Assay for human Heat Shock Transcription Factor 1 (HSE) (AID 2282953). The note with it: HepG2 HSE cis-reporter, Attagene RNA transcription; actives raise or lower the signal. An outline of the steps:
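HepG2, transient MRTU transfection, cis-promoter reporters (endogenous TF activity). 24 h compound. RNA → oligo(dT) RT → PCR → 6-FAM primer extension → HpaI cut → CE. Bidirectional fit vs DMSO.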

Experiment [9] is described as follows: ATG_MRE_CIS: Attagene CIS-FACTORIAL HepG2 Assay for human Metal Responsive Element (MRE) (AID 2282954). To be noted: HepG2 MRE cis-reporter transcription, Attagene multiplex; actives raise or lower the signal. An outline of the steps:
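Endogenous MRE-dependent transcription read as reporter mRNA in transiently transfected human HepG2 cells at 24 h. RNA reverse-transcribed, PCR-amplified, labelled and resolved by capillary electrophoresis; gain or loss relative to DMSO.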

Experiment [10] can be described thus: ATG_PXRE_CIS: Attagene CIS-FACTORIAL HepG2 Assay for human Pregnane X Receptor Element (PXRE) (AID 2282957). To be noted: HepG2 Attagene CIS-FACTORIAL PXRE reporter, mRNA; actives raise or lower the signal. An outline of the steps: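 Endogenous transcription factor activity in HepG2 was gauged through induction of reporter mRNA driven by a cis-regulating promoter element, sampled 24 h post-treatment. Activity was fitted in both directions against DMSO negative control.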

Experiment [11] can be described thus: ATG_PPRE_CIS: Attagene CIS-FACTORIAL HepG2 Assay for human Peroxisome Proliferator-activated Response Element (PPRE) (AID 2282958). To be noted: HepG2 PPRE cis-element reporter, Attagene transcription factor profiling; actives raise or lower the signal. An outline of the steps: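 HepG2 cells are transiently transfected with multiplexed cis-promoter reporter units to report endogenous PPAR activity. After 24 h dosing, reporter mRNA is read by RT-PCR and capillary electrophoresis. Fitting is bidirectional against DMSO.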

The nature of experiment [12]: ATG_RORE_CIS: Attagene CIS-FACTORIAL HepG2 Assay for human RAR-related Orphan Receptor Element (RORE) (AID 2282959). To be noted: HepG2 Attagene cis-factorial RORE reporter, mRNA; actives raise or lower the signal. An outline of the steps: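 HepG2 cells carrying transiently transfected cis-regulated reporter units; RORE-driven reporter mRNA quantified 24 h post-dosing by RT-PCR, 6-FAM primer extension, HpaI digestion and capillary electrophoresis. Bidirectional fit versus DMSO.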

Experiment [13] can be described thus: ATG_Sox_CIS: Attagene CIS-FACTORIAL HepG2 Assay for human SRY-box transcription factor (SOX) (AID 2282960). The note with it: HepG2 Attagene cis-factorial SOX reporter, mRNA; actives raise or lower the signal. An outline of the steps:
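HepG2 cells transiently transfected with multiple cis-regulated reporter units, then dosed for 24 h. Reporter mRNA quantified by RT-PCR, fluorescent labelling, HpaI digestion and capillary electrophoresis; bidirectional fit versus DMSO.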

Experiment [14] addresses Transcription factor Sp1 (Homo sapiens) (UniProt P08047). Put plainly: ATG_Sp1_CIS: Attagene CIS-FACTORIAL HepG2 Assay for human Specificity Protein 1 (Sp1) (AID 2282961). To be noted: HepG2 Sp1 cis-reporter transcription, actives raise or lower the signal. An outline of the steps:
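HepG2 cells transiently transfected with multiplexed cis-regulated reporter constructs, chemical exposure 24 h. Reporter mRNA quantified by RT-PCR with capillary electrophoresis; bidirectional fit relative to DMSO.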

Experiment [15] is described as follows: ATG_SREBP_CIS: Attagene CIS-FACTORIAL HepG2 Assay for human Sterol Regulatory Element Binding (SREBP) (AID 2282962). The note with it: HepG2 Attagene cis-factorial SREBP reporter, mRNA; actives raise or lower the signal. An outline of the steps:
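Endogenous SREBP activity read as cis-element-driven reporter transcript in transiently transfected HepG2, 24 h post-dosing; quantified via RT-PCR plus capillary electrophoresis of fluorescent fragments. Gain or loss of signal fitted relative to DMSO baseline.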

For experiment [16], the target named is Signal transducer and activator of transcription 3 (Homo sapiens) (UniProt P40763). The experiment can be described thus: ATG_STAT3_CIS: Attagene CIS-FACTORIAL HepG2 Assay for human Signal Transducer and Activator of Transcription 3 (STAT3) (AID 2282963). The note with it: HepG2, Attagene cis-factorial STAT3 reporter transcription; actives raise or lower the signal. An outline of the steps: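 Readout is reporter transcript quantified by RT-PCR and capillary electrophoresis, with 6-FAM primer extension and HpaI digestion. Total RNA is taken 24 h after dosing transiently transfected HepG2 carrying cis-regulated reporter units. Bidirectional fit against DMSO.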

Experiment [17] in a line: ATG_PBREM_CIS: Attagene CIS-FACTORIAL HepG2 Assay for human Phenobarbital-responsive Enhancer Module (PBREM) (AID 2282955). The note with it: HepG2 PBREM cis-reporter, Attagene multiplexed transcription; actives raise or lower the signal. An outline of the steps:
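HepG2 cells transiently transfected with multiple cis-regulated reporter units measure endogenous transcription factor activity; 24 h compound exposure. Reporter mRNA quantified by RT-PCR, fluorescent labelling, HpaI digestion and capillary electrophoresis; bidirectional fit versus DMSO.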

Experiment [18] concerns the target Paired box protein Pax-6 (Homo sapiens) (UniProt P26367). The experiment can be described thus: ATG_Pax6_CIS: Attagene CIS-FACTORIAL HepG2 Assay for human Paired Box 6 (PAX6) (AID 2282956). The note with it: HepG2 CIS-FACTORIAL PAX6 reporter transcription, RNA readout; actives raise or lower the signal. An outline of the steps:
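Read-out is reporter transcript level, measured by RT-PCR with fluorescent primer extension and capillary electrophoresis after 24 h dosing of transfected HepG2 cells. Activity in either direction fitted relative to DMSO control.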

The target in experiment [19] is Hypoxia-inducible factor 1-alpha (Homo sapiens) (UniProt Q16665). Put plainly: ATG_HIF1a_CIS: Attagene CIS-FACTORIAL HepG2 Assay for human Hypoxia Inducible Factor 1 (HIF1A) (AID 2282951). The note with it: HepG2 Attagene cis-factorial HIF1a reporter transcription; actives raise or lower the signal. An outline of the steps: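 HepG2 cells transiently transfected with multiple cis-regulated reporter transcription units measure endogenous transcription factor activity. After 24 h exposure, reporter mRNA is quantified by RT-PCR with 6-FAM labelling, HpaI digestion and capillary electrophoresis. Bidirectional fitting against DMSO.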

SMILES strings stand for the structures. The source made the active and inactive calls. How the source made its calls: active means hit-call score of the fitted dose curve at least 0.9, where 1 is the maximum; inactive means score below 0.9.

Chain of Transcription factor Sp1 (Homo sapiens) (P08047 whole entry, looked up): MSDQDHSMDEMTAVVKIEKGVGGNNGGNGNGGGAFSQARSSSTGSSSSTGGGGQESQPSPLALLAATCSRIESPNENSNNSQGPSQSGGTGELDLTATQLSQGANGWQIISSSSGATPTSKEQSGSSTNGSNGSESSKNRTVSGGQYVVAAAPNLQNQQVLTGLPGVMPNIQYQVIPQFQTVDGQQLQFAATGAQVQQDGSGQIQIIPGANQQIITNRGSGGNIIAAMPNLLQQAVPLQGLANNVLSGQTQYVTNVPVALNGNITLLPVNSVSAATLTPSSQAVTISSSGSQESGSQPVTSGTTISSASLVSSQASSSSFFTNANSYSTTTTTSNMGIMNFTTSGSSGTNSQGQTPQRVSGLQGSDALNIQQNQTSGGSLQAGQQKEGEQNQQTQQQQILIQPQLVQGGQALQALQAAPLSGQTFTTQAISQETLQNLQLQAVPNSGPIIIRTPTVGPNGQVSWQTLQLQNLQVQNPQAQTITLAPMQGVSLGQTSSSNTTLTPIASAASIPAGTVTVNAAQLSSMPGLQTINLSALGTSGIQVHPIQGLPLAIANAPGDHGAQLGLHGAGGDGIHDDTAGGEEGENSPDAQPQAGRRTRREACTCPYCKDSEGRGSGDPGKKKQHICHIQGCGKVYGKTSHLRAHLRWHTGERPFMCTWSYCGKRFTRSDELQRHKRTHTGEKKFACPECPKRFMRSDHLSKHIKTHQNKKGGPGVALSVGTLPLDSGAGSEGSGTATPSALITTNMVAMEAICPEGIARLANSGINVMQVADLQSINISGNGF
Chain of Heat shock factor protein 1 (Homo sapiens) (Q00613 whole entry, looked up): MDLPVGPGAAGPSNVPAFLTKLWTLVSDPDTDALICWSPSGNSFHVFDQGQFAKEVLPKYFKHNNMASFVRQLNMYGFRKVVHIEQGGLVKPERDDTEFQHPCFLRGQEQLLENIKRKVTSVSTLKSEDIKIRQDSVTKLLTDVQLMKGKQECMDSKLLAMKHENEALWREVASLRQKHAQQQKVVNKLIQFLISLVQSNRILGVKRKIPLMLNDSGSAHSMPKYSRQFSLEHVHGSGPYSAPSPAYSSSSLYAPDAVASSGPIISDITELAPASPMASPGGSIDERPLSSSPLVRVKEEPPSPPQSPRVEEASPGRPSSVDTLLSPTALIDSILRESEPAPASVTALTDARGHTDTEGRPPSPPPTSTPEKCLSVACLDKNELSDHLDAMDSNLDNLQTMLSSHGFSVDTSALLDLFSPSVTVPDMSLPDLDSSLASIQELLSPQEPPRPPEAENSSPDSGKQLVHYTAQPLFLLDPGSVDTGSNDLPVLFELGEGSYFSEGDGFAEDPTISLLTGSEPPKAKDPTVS
Chain of Bile acid receptor (Homo sapiens) (Q96RI1 whole entry, looked up): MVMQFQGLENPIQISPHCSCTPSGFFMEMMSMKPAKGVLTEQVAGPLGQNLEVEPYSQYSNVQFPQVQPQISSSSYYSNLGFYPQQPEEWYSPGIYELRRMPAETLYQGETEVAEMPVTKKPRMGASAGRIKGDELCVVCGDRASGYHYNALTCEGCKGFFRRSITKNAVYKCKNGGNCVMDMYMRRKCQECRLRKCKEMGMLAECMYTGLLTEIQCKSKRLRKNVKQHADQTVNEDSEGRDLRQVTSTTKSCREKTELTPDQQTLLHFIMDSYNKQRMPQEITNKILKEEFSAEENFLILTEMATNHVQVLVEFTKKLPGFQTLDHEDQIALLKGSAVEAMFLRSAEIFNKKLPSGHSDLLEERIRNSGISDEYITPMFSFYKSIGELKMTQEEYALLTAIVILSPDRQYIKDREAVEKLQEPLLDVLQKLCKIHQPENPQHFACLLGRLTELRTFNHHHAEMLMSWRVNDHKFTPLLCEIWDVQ
Chain of Hepatocyte nuclear factor 6 (Homo sapiens) (Q9UBC0 whole entry, looked up): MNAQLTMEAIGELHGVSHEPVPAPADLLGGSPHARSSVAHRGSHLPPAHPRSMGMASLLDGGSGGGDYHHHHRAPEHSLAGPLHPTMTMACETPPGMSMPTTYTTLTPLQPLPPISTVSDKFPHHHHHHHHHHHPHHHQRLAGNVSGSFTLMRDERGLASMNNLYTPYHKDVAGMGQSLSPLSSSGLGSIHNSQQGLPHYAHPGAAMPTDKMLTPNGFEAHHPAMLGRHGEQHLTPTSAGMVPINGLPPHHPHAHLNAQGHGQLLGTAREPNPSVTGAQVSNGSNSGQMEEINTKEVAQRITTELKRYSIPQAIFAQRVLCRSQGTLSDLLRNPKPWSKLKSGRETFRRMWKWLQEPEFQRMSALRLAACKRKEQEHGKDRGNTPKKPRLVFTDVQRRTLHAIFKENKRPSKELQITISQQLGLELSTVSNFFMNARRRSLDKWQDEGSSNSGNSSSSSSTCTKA
Chain of Paired box protein Pax-6 (Homo sapiens) (P26367 whole entry, looked up): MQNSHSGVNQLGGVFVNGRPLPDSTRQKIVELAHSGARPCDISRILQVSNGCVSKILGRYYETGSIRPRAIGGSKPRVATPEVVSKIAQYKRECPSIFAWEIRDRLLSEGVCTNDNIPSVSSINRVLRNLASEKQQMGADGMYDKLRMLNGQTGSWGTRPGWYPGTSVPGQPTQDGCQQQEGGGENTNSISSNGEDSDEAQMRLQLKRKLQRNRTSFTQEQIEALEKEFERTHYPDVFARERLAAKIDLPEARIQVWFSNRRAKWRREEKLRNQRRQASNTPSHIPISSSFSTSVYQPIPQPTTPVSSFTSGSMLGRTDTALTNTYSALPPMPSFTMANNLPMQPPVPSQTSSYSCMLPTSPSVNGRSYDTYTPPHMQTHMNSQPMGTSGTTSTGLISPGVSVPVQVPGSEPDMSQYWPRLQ
Chain of Signal transducer and activator of transcription 3 (Homo sapiens) (P40763 whole entry, looked up): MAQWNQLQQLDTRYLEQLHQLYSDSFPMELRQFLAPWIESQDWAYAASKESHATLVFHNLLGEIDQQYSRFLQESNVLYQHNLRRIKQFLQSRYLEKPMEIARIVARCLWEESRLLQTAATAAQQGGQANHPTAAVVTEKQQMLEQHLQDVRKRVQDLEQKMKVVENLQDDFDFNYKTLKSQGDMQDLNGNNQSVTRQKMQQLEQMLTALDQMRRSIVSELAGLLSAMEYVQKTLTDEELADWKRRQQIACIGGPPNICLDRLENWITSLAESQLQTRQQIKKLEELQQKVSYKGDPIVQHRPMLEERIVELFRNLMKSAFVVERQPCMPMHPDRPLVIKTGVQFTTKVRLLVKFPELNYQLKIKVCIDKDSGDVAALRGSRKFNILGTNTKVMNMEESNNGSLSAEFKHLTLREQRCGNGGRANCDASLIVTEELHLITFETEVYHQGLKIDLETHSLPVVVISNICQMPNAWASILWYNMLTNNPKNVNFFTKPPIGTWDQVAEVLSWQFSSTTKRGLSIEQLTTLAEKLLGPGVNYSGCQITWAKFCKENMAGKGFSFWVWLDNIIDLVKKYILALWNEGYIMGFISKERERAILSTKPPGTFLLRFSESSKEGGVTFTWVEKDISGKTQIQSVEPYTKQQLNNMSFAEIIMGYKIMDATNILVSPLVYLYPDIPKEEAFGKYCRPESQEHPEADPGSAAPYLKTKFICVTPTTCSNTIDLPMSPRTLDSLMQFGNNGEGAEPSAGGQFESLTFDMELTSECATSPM
Chain of Hypoxia-inducible factor 1-alpha (Homo sapiens) (Q16665 whole entry, looked up): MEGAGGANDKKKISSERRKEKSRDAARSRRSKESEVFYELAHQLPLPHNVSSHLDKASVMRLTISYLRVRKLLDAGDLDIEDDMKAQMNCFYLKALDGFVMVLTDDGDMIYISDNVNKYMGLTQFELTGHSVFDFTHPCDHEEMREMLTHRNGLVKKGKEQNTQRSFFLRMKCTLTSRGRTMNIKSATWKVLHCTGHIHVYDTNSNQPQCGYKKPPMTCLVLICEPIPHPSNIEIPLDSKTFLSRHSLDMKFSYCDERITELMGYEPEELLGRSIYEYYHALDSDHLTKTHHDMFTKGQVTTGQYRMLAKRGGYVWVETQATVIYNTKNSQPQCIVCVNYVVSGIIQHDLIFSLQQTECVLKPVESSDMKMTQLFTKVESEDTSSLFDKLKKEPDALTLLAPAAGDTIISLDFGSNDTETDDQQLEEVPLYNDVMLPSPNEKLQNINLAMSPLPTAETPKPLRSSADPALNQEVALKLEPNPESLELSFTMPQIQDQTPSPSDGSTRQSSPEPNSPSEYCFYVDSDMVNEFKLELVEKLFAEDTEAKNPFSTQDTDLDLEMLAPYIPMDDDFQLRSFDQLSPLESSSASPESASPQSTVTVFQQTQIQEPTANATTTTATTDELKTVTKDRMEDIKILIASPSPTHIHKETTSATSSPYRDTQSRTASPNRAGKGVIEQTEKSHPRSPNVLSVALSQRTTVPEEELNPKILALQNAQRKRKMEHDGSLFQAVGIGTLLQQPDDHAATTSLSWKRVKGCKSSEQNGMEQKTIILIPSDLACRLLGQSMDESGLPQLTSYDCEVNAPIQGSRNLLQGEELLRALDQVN

With `OCC(O)CC(F)(F)C(F)(F)C(F)(F)C(F)(F)C(F)(F)C(F)(F)C(F)(F)C(F)(F)F` (centres undefined), the call in experiment [1], in experiment [2], in experiment [3], in [4], in experiment [5] and in [6] was inactive. Moreover, the compound was classed as inactive in [7], in experiment [8], in [9], in experiment [10], in experiment [11] and in experiment [12]. Also, the compound was called inactive in experiment [13], in experiment [14], in experiment [15] and in experiment [16].

For `CCCCOC(=O)[C@H](C)O`, the call in experiment [1], in experiment [2], in [3], in experiment [4], in experiment [5] and in [6] was inactive. Further, the result in experiment [7], in [8], in [9], in experiment [17], in experiment [18] and in experiment [10] was inactive. Also, the compound was classed as inactive in experiment [11], in [12], in [13], in experiment [14] and in [15].

Regarding `CCC(=O)OC(C)c1ccccc1` (centres undefined), the compound was called inactive in experiment [1], in [2], in experiment [4], in experiment [5], in experiment [6] and in experiment [19]. In addition, the compound was called inactive in experiment [7], in [8], in experiment [9], in [17], in [18] and in experiment [11]. The compound was classed as inactive in experiment [12], in experiment [13], in [14], in experiment [15] and in [16]. In experiment [10], the AC50 was 26.5 µM (active).

For `OCC(O)CC(F)(F)C(F)(F)C(F)(F)C(F)(F)F` (centres undefined), the compound was called inactive in experiment [1], in experiment [2], in experiment [3], in experiment [4], in experiment [5] and in experiment [6]. The result in experiment [7], in experiment [8], in experiment [9], in experiment [17], in experiment [18] and in experiment [10] was inactive. Besides, the result in [11], in [12], in [13], in experiment [14], in [15] and in experiment [16] was inactive.

The values are drawn from PubChem BioAssay (EPA / NIEHS).
